Measured potencies and affinities stand elsewhere. Activity calls are given as the source filed them.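 How the source made its calls: active means a dose-response curve fit returns a half-maximal inhibitory concentration, extrapolated values included; inactive means the fit returns no such concentration.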
Biological target: HMG-CoA reductase [Enterococcus faecalis] (UniProt Q9FD70)
Experiment: inhibitors of E. faecalis class II HMGR, confirmation, biochemical, Enterococcus faecalis (AID 1233)
Settings: purified E. faecalis HMGR, NADPH absorbance 340 nm kinetics; series mostly up to 100 µM

outcome, inactive:
COc1cccc(Nc2nc(C)cc(C)c2C#N)c1, Cc1ccccc1NC(=O)Cn1nnc(S(=O)(=O)c2ccc(C(C)(C)C)cc2)c1N, CNC(=S)N/N=C(\C)c1ccc(N2CCOCC2)cc1, O=C(CC(=O)NN=C1CCCCCC1)NCc1cccnc1, CCC(=O)N/N=C(\C)CC(=O)Nc1ccccc1-c1ccccc1, O=C(O)CCCCCCC1C(=O)NC(=O)N1CCC(O)C1CCCCC1 (stereo not drawn), Cc1ccc(C)c(N=Cc2ccc(-c3ccc([N+](=O)[O-])cc3)o2)c1, O=C(CCc1ccccc1)Nc1ncc2c(n1)CCCC2=O, COc1ccc(C[C@H]2COC(=O)[C@@H]2Cc2ccc(OC3OC(CO)C(O)C(O)C3O)c(OC)c2)cc1OC (stereo partly drawn), COc1ccc(N2CC(C(=O)NCCc3ccc(OC)c(OC)c3)CC2=O)cc1 (stereo not drawn), O=[N+]([O-])c1ccc(Cl)c(-c2ccc(/C=N/c3c(-c4ccco4)nc4ccccn34)o2)c1, CCc1c(C)sc(NC(=O)C2CC2c2ccccc2)c1C(N)=O (stereo not drawn), COc1cc(C)nc(Oc2ccc(OCCOc3ccccc3)nn2)n1, CC(C)NC(=S)N=Nc1c(O)[nH]c2ccc(C(C)C)cc12, O=C1c2ccccc2C(=O)N1CCN1CCCCC1, CCOC(=O)c1nnn(-c2ccc(OC)cc2)c1N, COn1c(SCc2ccc(C)cc2C)nc2ccccc2c1=O, Cc1cc(C)c(S(=O)(=O)c2ccccc2)c(OC(=O)c2c(F)cccc2F)n1, Fc1ccccc1CSc1nncn1NC/C=C/c1ccccc1, COc1ccccc1/C=C/C(=O)OCC(=O)Nc1c(F)cccc1F, Cc1cc(C)c2c(=O)[nH]c(SCC(=O)N(C)C)nc2n1, Cc1cc(=O)[nH]c(SCCOc2ccc3c(c2)CCC3)n1, O=C1CC(c2ccccc2)CC2=C1CN(C1CCCCC1)CN2 (stereo not drawn), COc1ccc2cc(C3NC(=O)c4ccccc4N3)c(Cl)nc2c1 (stereo not drawn), O=C(CNC(=O)c1ccc(S(=O)(=O)N2CCCC2)cc1)N/N=C/c1ccc(Cl)cc1, CN(C(=O)c1cc2ccccc2oc1=O)C1(C)CCS(=O)(=O)C1 (stereo not drawn), Cc1cc(/C=C(\C#N)C(=O)NCc2cccs2)c(C)[nH]1, CCCCCC/C(C)=C1/SC(=S)NC1=O, Cc1ccc(NC(=O)CCc2ccc(S(=O)(=O)N3CCOCC3)cc2)c(C)c1, COc1ccc(/C=C(/C#N)S(=O)(=O)c2ccc(C)cc2)cc1, COc1ccc(N2C(=O)C(CN3CCCCC3)C2c2ccccc2)cc1 (stereo not drawn), CCn1c2ccccc2c2cc(NC(=O)CSc3nnc(-c4ccc(OC)c(OC)c4)n3N)ccc21, CC1CN(C(=O)c2cccc(S(=O)(=O)Nc3ccc(Cl)cc3)c2)CC(C)O1 (stereo not drawn), Cc1cnc(NC(=O)CSc2nnc(-c3ccc(Cl)cc3Cl)n2N)s1, O=C(COC(=O)c1cccnc1)c1ccc(Cl)c(Cl)c1, Cc1nc(Nc2nc3ccccc3o2)nc2c1CCC2, N#CC(c1ccc(Cl)cc1)c1nc2ccccc2nc1C(F)(F)F (stereo not drawn), O=C1NCCCC1C(=O)Nc1ccccc1C(F)(F)F (stereo not drawn)

Source: PubChem BioAssay AID1233 (SRMLSC, 2008)
